Only some compounds are listed: those with a hit (about 10% of all), similar ones and a draw of the others.
ALDH1A1 inh-1: blocks purified human ALDH1A1 activity; P00352; Purified ALDH1A1, NADH fluorescence, propionaldehyde substrate; Potency, µM (titrated, usually from 75.3 µM), actives largely listed as inhibitors; hit rate 7.3% among 220,000; AID 1030; active means well fitted inhibition curve with a large enough effect, not every such curve was filed as active; inconclusive means small, poorly fitted or top-dose-only effect, or another doubt; inactive means no such curve, though single readings can be large or run the other way
Target sequence (P00352 whole entry, looked up): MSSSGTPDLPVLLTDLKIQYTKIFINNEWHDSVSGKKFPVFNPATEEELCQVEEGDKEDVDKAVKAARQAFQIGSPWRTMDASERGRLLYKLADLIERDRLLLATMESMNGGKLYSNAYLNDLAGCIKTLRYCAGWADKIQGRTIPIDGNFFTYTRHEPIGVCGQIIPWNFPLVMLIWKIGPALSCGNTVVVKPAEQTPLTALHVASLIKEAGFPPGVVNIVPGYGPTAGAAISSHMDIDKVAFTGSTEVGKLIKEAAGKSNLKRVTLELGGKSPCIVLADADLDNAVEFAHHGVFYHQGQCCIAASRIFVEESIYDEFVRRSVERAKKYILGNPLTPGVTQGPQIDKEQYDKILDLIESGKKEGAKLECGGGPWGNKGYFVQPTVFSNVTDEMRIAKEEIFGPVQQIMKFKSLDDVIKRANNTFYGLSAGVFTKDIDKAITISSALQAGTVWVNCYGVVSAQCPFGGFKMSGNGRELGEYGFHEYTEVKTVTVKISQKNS
PNC inhibitor: blocks assembly of the perinucleolar compartment. PC3M PTB-GFP, PNC prevalence imaging, 16 h; stronger effect = lower value. activity change (PNC), negative = inhibition, % at 10 µM. hit rate 3.1% among 140,000. AID 2417;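 active means readout at or below -70, meaning at least 70% loss of cells showing the perinucleolar compartment, a nuclear body marking cancer cells; inconclusive means readout between -30 and a set limit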
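Compounds are pinned in duplicate onto adhered PC3M cells stably expressing GFP-tagged PTB and incubated 16 h at 37 C. Cells are then fixed, nuclei stained with Hoechst, and PNC-positive cells counted.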
Lamin A splicing: LMNA splicing modulation; HeLa LMNA splicing GFP/RFP minigene ratio, 48 h; Potency, µM (doses to about 46.1 µM), hits mostly inhibitors; hit rate 0.01% among 200,000; active means well fitted inhibition curve with a large enough effect in the signal ratio, with a control signal flat, not every such curve was filed as active; inconclusive means small, poorly fitted or top-dose-only effect, or effect the other way, or a change in a side signal; the % refers to the signal ratio
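S3 HeLa stable clones carrying a lamin A-EGFP splicing minigene plus DsRed2 were seeded at 600 cells/well in Opti-MEM with 2% FBS, pin-dosed and incubated 48 h at 37°C. Acumen cytometry (488 nm) gave the GFP/RFP total-intensity ratio.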
HPGD inh: blocks human HPGD enzyme activity. P15428. purified HPGD, NADH fluorescence kinetic, PGE2 substrate. Potency, µM, actives largely listed as inhibitors. hit rate 4.3% among 150,000; active means well fitted inhibition curve with a large enough effect, not every such curve was filed as active; inconclusive means small, poorly fitted or top-dose-only effect, or another doubt; inactive means no such curve, though single readings can be large or run the other way
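NADH formation kinetics: reaction with 30 uM PGE2 and 1 mM NAD+ (final), 20 nM enzyme, Tris-HCl pH 8 with Tween 20, after 15 min compound preincubation at room temperature. Fluorescence change, last versus first of five reads.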
ALOX12 inhib: blocks human 12-lipoxygenase activity; purified 12-hLO, xylenol orange hydroperoxide absorbance; P18054; AID 1452; Potency, µM (doses to about 57.1 µM), most hits filed as inhibitors; hit rate 0.12% among 150,000; active means well fitted inhibition curve with a large enough effect; inconclusive means small, poorly fitted or top-dose-only effect; further: nearly all actives have a fitted effect of over 55% in size
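Hydroperoxide formation by human 12-lipoxygenase from 40 uM arachidonic acid was followed colorimetrically via ferric-xylenol orange complex, using the 573/405 nm absorbance ratio. Enzyme concentration was 150 nM, with 30 min reaction at room temperature.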
HPGD inh conf: confirmation of human HPGD inhibitors. hit rate 90% among 90. Potency, µM (doses to about 57.1 µM), usual class: inhibitors. shares compounds with HPGD inh. recombinant HPGD, NADH fluorescence, PGE2 substrate
ALDH1A1 inh-2: Blocks ALDH1A1 NADH production, follow-up. shares compounds with ALDH1A1 inh-1. purified ALDH1A1, NADH fluorescence, propionaldehyde/NAD+. Potency, µM (titrated, usually from 57.1 µM), most hits filed as inhibitors. hit rate 90% among 90. AID 493210
Each line names hits and unclear results; the compound was inactive in the other large screens (follow-up assays come after a bar, where shown); ! = a repeat was not active. Unless noted, the call rests on the fitted dose curve.

Cc1ccc(-n2sc3ccccc3c2=O)cc1	ALDH1A1 inh-1 10µM, PNC inhibitor inconclusive, HPGD inh 0.631µM, ALOX12 inhib 7.94µM | HPGD inh conf 0.562µM
COC(=O)c1ccccc1OP1(=O)COc2ccccc2OC1	none
O=C(CNC(=O)c1ccc(Cl)cc1)OCC(=O)c1ccc2c(c1)OCCO2	ALDH1A1 inh-1 inconclusive
CC1=CC(c2ccccc2)NC(=S)N1 (stereo unspecified)	ALDH1A1 inh-1 7.1µM, HPGD inh 13µM
c1ccc2c(c1)CN1CCCC1=N2	Lamin A splicing inconclusive (no result: PNC inhibitor)
N=C(N)SCc1ccc(Cl)c2ccccc12 (tested in a mixture with another compound)	HPGD inh 4.47µM! (no result: PNC inhibitor, Lamin A splicing)
COC(=O)C1CN(C#N)N(c2ccc(Cl)cc2)C12c1ccccc1-c1ccccc12 (stereo unspecified)	PNC inhibitor inconclusive, Lamin A splicing inconclusive, HPGD inh 14.1µM
CCC(C=C[C@@H]1OC(=O)C=C[C@H]1C)=C[C@H](C)CC=CC(C)=C[C@@H](C)C(=O)[C@@H](C)[C@H](O)[C@@H](C)CC(C)=CC(=O)O	ALDH1A1 inh-1 0.224µM (no result: PNC inhibitor, Lamin A splicing) | ALDH1A1 inh-2 1.12µM
Cc1cccc(N2C(=O)/C(=C/c3ccc(CN(CCC#N)S(C)(=O)=O)o3)C(=O)NC2=S)c1	ALDH1A1 inh-1 20µM, HPGD inh 22.4µM, ALOX12 inhib inconclusive
CC(=O)OCC(N)C(=O)c1ccccc1 (stereo unspecified)	none (no result: PNC inhibitor, Lamin A splicing)
C[C@H](NC(=O)[C@@H](N)Cc1ccc(O)cc1)C(=O)NCC(=O)N(C)[C@@H](Cc1ccccc1)C(=O)NCCO	none (no result: PNC inhibitor, Lamin A splicing, HPGD inh, ALOX12 inhib)
Cc1ccc2c(c1)CC1(CN2C)C(=O)NC(=O)N(CCC2=CCCCC2)C1=O (stereo unspecified)	ALDH1A1 inh-1 3.55µM (no result: HPGD inh)
Cc1cc(NC(=O)COC(=O)c2c(C)nn(Cc3ccccc3)c2C)no1	PNC inhibitor inconclusive
NCC(CC(=O)O)c1ccc(Cl)s1 (stereo unspecified)	none (no result: PNC inhibitor, Lamin A splicing, HPGD inh, ALOX12 inhib)
O=P1(Nc2ccc(F)cc2)COc2ccccc2OC1	HPGD inh 1.12µM | HPGD inh conf 1µM
CC(C)n1c(/C=C\[C@@H](O)C[C@@H](O)CC(=O)O)c(-c2ccc(F)cc2)c2ccccc21	ALDH1A1 inh-1 inconclusive, Lamin A splicing inconclusive (no result: PNC inhibitor)
CC(C)N(C(=O)CCl)c1ccccc1	ALDH1A1 inh-1 0.0282µM, Lamin A splicing inconclusive (no result: PNC inhibitor) | ALDH1A1 inh-2 0.0501µM
CN1C(=O)C(Cc2cccs2)C(=O)N(C)C1=O	none
O=c1oc(Cl)c(Cl)c2ccccc12	ALDH1A1 inh-1 0.562µM, Lamin A splicing inconclusive (no result: PNC inhibitor) | ALDH1A1 inh-2 0.251µM
CC1(C)[C@@H]2CC[C@]1(C)CN(CCC[N+](C)(C)C)C2	none (no result: PNC inhibitor, Lamin A splicing)
C[C@@H]1O[C@@H](O[C@H]2CC[C@]3(C=O)C4CC[C@]5(C)[C@@H](C6=CC(=O)OC6)CC[C@]5(O)[C@@H]4CC[C@]3(O)C2)[C@H](O)[C@H](O)[C@H]1O (stereo partly specified)	none (no result: PNC inhibitor, Lamin A splicing, ALOX12 inhib)
CSc1ccc2c(c1)c(CCN)c(C)n2Cc1ccccc1Cl	none (no result: PNC inhibitor, Lamin A splicing)
Cc1cc(NC(=O)CCl)no1	ALDH1A1 inh-1 12.6µM (no result: PNC inhibitor, HPGD inh, ALOX12 inhib)
CN(C)c1ccc2c(c1)N=C(c1ccco1)OP2(=S)N1CCOCC1 (stereo unspecified)	ALDH1A1 inh-1 8.9µM, HPGD inh 18µM
Cc1cc(O)c2c(c1)C(=O)c1cc(O)cc(O)c1C2=O	ALDH1A1 inh-1 22.4µM, Lamin A splicing inconclusive (no result: PNC inhibitor)
O=C1C=CC[C@@H]2[C@H]3CCCN4CCC[C@@H](CN12)[C@@H]34	none (no result: PNC inhibitor, Lamin A splicing, ALOX12 inhib)
COc1ccc2c(c1)CCC1[C@@H]2CCC2(C)[C@@H](NCCCCCCN3C(=O)C=CC3=O)CC[C@@H]12 (stereo partly specified)	ALDH1A1 inh-1 0.112µM (no result: PNC inhibitor, Lamin A splicing) | ALDH1A1 inh-2 0.501µM
CCC1CN2CCC1CC2C(Oc1cc2ccccc2c2ccccc12)c1ccnc2ccc(O)cc12 (stereo unspecified)	none (no result: PNC inhibitor, Lamin A splicing, HPGD inh, ALOX12 inhib)
O=C(CNC(=O)c1ccc(Cl)cc1)Nc1ccc(Br)cc1C(=O)c1ccccc1	ALDH1A1 inh-1 inconclusive
CCCC1=C(C(=O)OCC)C2(C(=O)Nc3ccccc32)C(C#N)=C(N)O1 (stereo unspecified)	ALDH1A1 inh-1 11µM
Cc1ccc(N2C(=O)/C(=C/c3ccc(CN(CCC#N)S(C)(=O)=O)o3)C(=O)NC2=S)cc1C	ALDH1A1 inh-1 20µM, HPGD inh 14.1µM
CN[C@@H](C)[C@H](O)c1ccccc1	ALDH1A1 inh-1 0.501µM, Lamin A splicing inconclusive, HPGD inh 0.794µM (no result: PNC inhibitor, ALOX12 inhib) | HPGD inh conf 1.41µM | ALDH1A1 inh-2 0.447µM
CC(=O)OC1CCC23C(=O)OC45CCC(C6=CC(=O)OC6)C4(C)CCC2C5CCC3(O)C1 (stereo unspecified)	none (no result: PNC inhibitor, Lamin A splicing)
CN(C)C(=O)Oc1ccc(Cl)c2ccccc12	PNC inhibitor inconclusive
O=C(CNC(=O)c1ccccc1)NCC(=O)OCC(=O)c1ccc([N+](=O)[O-])cc1	ALDH1A1 inh-1 0.89µM
c1ccc2c(c1)Sc1ccccc1N2C[C@H]1CN2CCC1CC2	none (no result: PNC inhibitor, Lamin A splicing)
CCCCOc1ccc(CC2C(=O)N(C)C(=O)N(C)C2=O)cc1	PNC inhibitor inconclusive
CCCCCCN=C(C)c1c(O)n(Cc2ccccc2)c(=O)[nH]c1=O	PNC inhibitor -111
